Here are results for 15 compounds from PubChem BioAssay (NCATS).

Each structure is given as a SMILES string. Results filed as inconclusive are left out. Values without a mark were called inactive. Calls of active or inactive are those of the source. The call rests on the fitted dose curve; in most records, active means well fitted curve in the direction sought with a large enough effect; inconclusive means small, poorly fitted or top-dose-only effect, or another doubt; inactive means no such curve, though single readings can be large; an effect the other way counts as inactive or inconclusive.

In experiment [1] the target is Cytochrome P450 3A4 (Homo sapiens) (UniProt P08684). The experiment in a line: qHTS Assay for Inhibitors and Substrates of Cytochrome P450 3A4 (AID 884). Further: nearly all actives have a fitted effect of over 50% in size. Further: potency means the concentration at half of the fitted maximal effect. On activity change, negative = inhibition: on the % scale 0 is the no-effect control and ±100 the full control effect. The settings on record: recombinant CYP3A4, Luciferin-PPXE luminescence; series mostly up to 57.1 µM. In short, it runs like this: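 20 nM human CYP3A4 with 25 uM Luciferin-PPXE (at KM) in 200 mM KPO4, preincubated 10 min with compound; NADPH regeneration started a 60 min RT reaction. Luciferin detected by luminescence, normalized to 57 uM ketoconazole as full inhibition.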
In general terms: qHTS replaces the single test concentration by a dilution series.

In experiment [2] the target is Muscarinic acetylcholine receptor M1 (Rattus norvegicus) (UniProt P08482). Description: qHTS Assay for Antagonists of Acetylcholine Muscarinic M1 Receptor: Kinetic Measurement of Intracellular Calcium Response (AID 943).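 Further: Fluo-4 calcium signal as peak divided by basal fluorescence over 4 min; nearly all actives have a fitted effect of over 75% in size.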 To be noted: M1-expressing cells, kinetic intracellular calcium fluorescence; series mostly up to 35.3 µM. In short, it runs like this: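 Intracellular calcium flux, recorded with Fluo-4 in a kinetic plate reader, served as signal; the response to carbachol at EC80 (100 nM final) was taken as maximal over minimal fluorescence after a 10 min compound pre-incubation in rat M1-CHO cells.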

Experiment [3] in a line: qHTS Assay for Identification of Small Molecule Antagonists for Thrombopoietin (TPO) Signaling Pathway (AID 918). Further: potency means the concentration at half of the fitted maximal effect; nearly all actives have a fitted effect of over 60% in size. To be noted: TPO-dependent cell signaling reporter, antagonist mode. In a few lines: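 First, Ba/F3 reporter cells expressing human TPO receptor were held overnight without IL-3. Next, compound and 26 pM TPO were added. After 24 hrs incubation at 37 C, luciferase luminescence under the Glycoprotein IIb promoter was recorded.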

Experiment [4] concerns the target ATP-dependent 6-phosphofructokinase (Trypanosoma brucei brucei) (UniProt O15648). Description: qHTS Assay to Find Inhibitors of T. brucei phosphofructokinase: hit validation (AID 492961).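 Further: luminescence reports ADP formed as PFK phosphorylates fructose-6-phosphate with ATP; on the % scale 0 is the no-effect control and ±100 the full control effect.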 To be noted: T. brucei PFK, ADP-Glo luminescence; series mostly up to 51.4 µM. In short, it runs like this:
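Compounds titrated; %activity normalized to 0x and 1x enzyme controls, curve-fitted. Readout: ADP-Glo luminescence after 45 min room-temperature reaction of 1.25 nM PFK, 0.1 mM ATP, 0.5 mM F6P, pH 8.0.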

For experiment [5], the target named is Luciferin 4-monooxygenase (Photinus pyralis) (UniProt P08659). Description: Biochemical firefly luciferase enzyme assay for NPC (AID 624030).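 Further: purified P. pyralis luciferase at 10 nM with luciferin and ATP substrate; 0% = DMSO and -100% = full luciferase inhibition by PTC124 control; nearly all actives have a fitted effect of over 70% in size.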 To be noted: purified P. pyralis luciferase, luminescence, 5 min; series mostly up to 58.6 µM. In a few lines: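 Purified P. pyralis luciferase at 10 nM in 50 mM Tris Acetate (final), luminescence read within 5 minutes of enzyme addition to compounds. Activity normalised to PTC124 versus DMSO; concentration-response curves classed by r2, magnitude and activity.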

Experiment [6] can be described thus: qHTS profiling for inhibitors of Plasmodium falciparum proliferation (AID 504749). Further: nearly all actives have a fitted effect of over 60% in size. Further: potency means the concentration at half of the fitted maximal effect.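 On activity, negative = inhibition: 0% = DMSO vehicle and full inhibition = artemisinin control.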 To be noted: P. falciparum in erythrocytes, SYBR Green DNA, 72 h. In a few lines: (§1)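 Readout was DNA-dye fluorescence from lysed cultures, ex 485/em 535 nm. Parasitized red cells had grown 72 h with compound; data scaled between 0.29 uM artemisinin and DMSO wells and corrected using vehicle-only plates.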

The test system of the next experiment is AS120. The experiment is described as above. To be noted: P. falciparum in erythrocytes, SYBR Green DNA, 72 h; series mostly up to 28.7 µM. In a few lines:
as §1

The next experiment relates to ATS189. The experiment is described as above. To be noted: P. falciparum in erythrocytes, SYBR Green DNA, 72 h; series mostly up to 28.7 µM. In short, it runs like this: as §1
In a further experiment the test system is CP192. Described as above. The settings on record: P. falciparum in erythrocytes, SYBR Green DNA, 72 h; series mostly up to 28.7 µM. In short, it runs like this:
as §1

The test system of another experiment is CP203. The description is as above. To be noted: P. falciparum in erythrocytes, SYBR Green DNA, 72 h; series mostly up to 28.7 µM. In a few lines:
as §1

The test system of the next experiment is CP238. The description is as above. To be noted: P. falciparum in erythrocytes, SYBR Green DNA, 72 h; series mostly up to 28.7 µM. In a few lines:
as §1

The subject of a further experiment is CP262. The description is as above. To be noted: P. falciparum in erythrocytes, SYBR Green DNA, 72 h; series mostly up to 28.7 µM. In short, it runs like this: as §1
The next experiment deals with CP265. Described as above. The settings on record: P. falciparum in erythrocytes, SYBR Green DNA, 72 h; series mostly up to 28.7 µM. In a few lines:
as §1

Another experiment concerns DIV30. Described as above. To be noted: P. falciparum in erythrocytes, SYBR Green DNA, 72 h; series mostly up to 28.7 µM. In a few lines:
as §1

In the next experiment the test system is ECU. Described as above. To be noted: P. falciparum in erythrocytes, SYBR Green DNA, 72 h; series mostly up to 28.7 µM. In a few lines: as §1
The test system of the next experiment is ICS. The description is as above. To be noted: P. falciparum in erythrocytes, SYBR Green DNA, 72 h; series mostly up to 28.7 µM. In short, it runs like this: as §1
The next experiment has as its system P94_40. Described as above. The settings on record: P. falciparum in erythrocytes, SYBR Green DNA, 72 h; series mostly up to 28.7 µM. In a few lines: as §1
The subject of the next experiment is PC49. Described as above. The settings on record: P. falciparum in erythrocytes, SYBR Green DNA, 72 h; series mostly up to 28.7 µM. In short, it runs like this:
as §1

For the next experiment, the system named is TAB165. The description is as above. The settings on record: P. falciparum in erythrocytes, SYBR Green DNA, 72 h; series mostly up to 28.7 µM. In a few lines:
as §1

In the next experiment the test system is W2. Described as above. The settings on record: P. falciparum in erythrocytes, SYBR Green DNA, 72 h; series mostly up to 28.7 µM. In a few lines:
as §1

[7] abbreviates: at 28.7 µM (top of the series), parasite line A.
[8] abbreviates: at 28.7 µM (top of the series), parasite line B.

Chain of Luciferin 4-monooxygenase (Photinus pyralis) (P08659 whole entry, looked up): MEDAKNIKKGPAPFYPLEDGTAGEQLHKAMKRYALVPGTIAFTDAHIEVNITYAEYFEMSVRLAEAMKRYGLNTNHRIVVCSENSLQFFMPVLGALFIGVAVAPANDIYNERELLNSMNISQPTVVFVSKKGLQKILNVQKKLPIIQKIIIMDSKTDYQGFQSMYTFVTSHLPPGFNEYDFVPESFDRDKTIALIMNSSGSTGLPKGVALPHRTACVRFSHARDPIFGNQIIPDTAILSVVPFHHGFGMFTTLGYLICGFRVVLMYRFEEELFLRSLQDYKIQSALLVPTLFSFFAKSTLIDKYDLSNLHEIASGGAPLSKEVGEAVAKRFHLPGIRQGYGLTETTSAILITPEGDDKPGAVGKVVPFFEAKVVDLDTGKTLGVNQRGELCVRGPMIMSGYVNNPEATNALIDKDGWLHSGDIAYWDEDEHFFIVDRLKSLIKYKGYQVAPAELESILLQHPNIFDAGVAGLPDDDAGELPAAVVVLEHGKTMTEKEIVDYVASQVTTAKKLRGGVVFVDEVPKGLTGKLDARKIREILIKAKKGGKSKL
Chain of Cytochrome P450 3A4 (Homo sapiens) (P08684 whole entry, looked up): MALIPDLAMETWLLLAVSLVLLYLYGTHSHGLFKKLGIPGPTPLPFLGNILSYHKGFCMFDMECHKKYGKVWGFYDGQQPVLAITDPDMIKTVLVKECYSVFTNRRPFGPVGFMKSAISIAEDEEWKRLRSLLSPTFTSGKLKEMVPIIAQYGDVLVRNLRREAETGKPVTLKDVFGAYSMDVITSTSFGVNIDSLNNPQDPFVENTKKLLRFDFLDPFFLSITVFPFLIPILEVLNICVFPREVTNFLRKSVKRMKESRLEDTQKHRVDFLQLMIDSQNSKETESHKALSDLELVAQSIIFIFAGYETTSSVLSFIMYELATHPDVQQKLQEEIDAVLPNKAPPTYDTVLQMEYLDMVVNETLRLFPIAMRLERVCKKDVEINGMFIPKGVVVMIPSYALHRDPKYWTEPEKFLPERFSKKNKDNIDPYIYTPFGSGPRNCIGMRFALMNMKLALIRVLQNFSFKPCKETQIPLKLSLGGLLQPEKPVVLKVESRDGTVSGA
Chain of Muscarinic acetylcholine receptor M1 (Rattus norvegicus) (P08482 whole entry, looked up): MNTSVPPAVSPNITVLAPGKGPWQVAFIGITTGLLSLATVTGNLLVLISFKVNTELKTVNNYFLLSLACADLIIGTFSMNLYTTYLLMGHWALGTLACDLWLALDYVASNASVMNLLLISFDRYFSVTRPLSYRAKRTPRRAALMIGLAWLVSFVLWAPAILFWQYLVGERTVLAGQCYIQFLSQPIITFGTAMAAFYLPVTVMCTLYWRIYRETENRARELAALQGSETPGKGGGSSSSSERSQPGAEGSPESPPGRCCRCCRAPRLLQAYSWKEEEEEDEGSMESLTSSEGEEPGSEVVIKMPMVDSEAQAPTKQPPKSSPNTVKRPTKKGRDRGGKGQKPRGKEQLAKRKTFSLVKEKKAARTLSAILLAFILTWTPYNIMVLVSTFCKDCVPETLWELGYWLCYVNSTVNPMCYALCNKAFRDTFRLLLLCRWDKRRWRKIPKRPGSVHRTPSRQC
Chain of ATP-dependent 6-phosphofructokinase (Trypanosoma brucei brucei) (O15648 whole entry, looked up): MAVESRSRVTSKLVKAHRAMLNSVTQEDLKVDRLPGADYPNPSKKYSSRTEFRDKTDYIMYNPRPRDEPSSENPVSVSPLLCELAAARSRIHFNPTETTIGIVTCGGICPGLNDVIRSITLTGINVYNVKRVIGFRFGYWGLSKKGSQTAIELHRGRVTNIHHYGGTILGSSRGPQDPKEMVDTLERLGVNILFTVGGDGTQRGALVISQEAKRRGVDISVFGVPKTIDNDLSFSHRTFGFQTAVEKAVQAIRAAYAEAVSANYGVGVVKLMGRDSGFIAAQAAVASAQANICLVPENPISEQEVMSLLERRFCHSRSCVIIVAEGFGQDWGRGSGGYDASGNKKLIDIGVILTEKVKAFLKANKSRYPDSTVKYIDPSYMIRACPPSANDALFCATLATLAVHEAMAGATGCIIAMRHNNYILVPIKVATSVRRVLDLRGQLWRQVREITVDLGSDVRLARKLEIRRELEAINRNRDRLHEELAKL

In the case of `N#CCCn1c(=O)c(CCc2ccccc2)nc2cnc(Oc3ccccc3)nc21`, in [1], the Potency is 2.51 µM (active).

For `OC[C@@H]1NC[C@@H](O)[C@@H](O)[C@H]1O`, the Potency entry in experiment [2] was “inactive”.

For the compound `C[C@]1(c2ccccc2)O[C@@H]2C[C@@H]3[C@@H]4CCC5=CC(=O)C=C[C@@]5(C)[C@]4(F)[C@H](O)C[C@]3(C)[C@@]2(C(=O)CO)O1`, the Potency in experiment [1] was 3.16 µM (active).

Take `OC[C@@H]1O[C@@H](n2cnc3c(N[C@@H]4C[C@@H]5CC[C@H]4C5)ncnc32)[C@@H](O)[C@H]1O`: the Potency entry in experiment [2] is “inactive”.

For `NC(N)=Nc1nc2ccc([N+](=O)[O-])cc2[nH]1`, the activity change, negative = inhibition in experiment [1] was 107% [at 11.4 µM].

On to `C=C[C@@]1(C)CC(=O)[C@@]2(O)[C@@]3(C)[C@H](O)CCC(C)(C)[C@@H]3[C@H](O)[C@H](OC(C)=O)[C@]2(C)O1`, for which, in experiment [2], the Potency entry was “inactive”.

Turning to `Nc1ncnc2c1ncn2[C@@H]1O[C@@H](C(=O)NC2CC2)[C@H](O)[C@@H]1O`, in experiment [2], the Potency entry is “inactive”.

As for `CN(CCc1ccccn1)c1ccc2c(c1)Cc1ccccc1-2`, the Potency in experiment [1] is 2.51 µM (active).

In the case of `O=c1ccn([C@@H]2O[C@@H](COP(=O)(O)OP(=O)(O)O)[C@H](O)[C@@H]2O)c(=O)[nH]1`, the Potency entry in experiment [2] was “inactive”.

Take `CC1(C)CCC(NC(=O)[C@H](N)CCC(=O)O)CC1`: the Potency result in experiment [2] is “inactive”.

With `CC(C)[C@H]1C(=O)C(C(N)=O)=C(O)[C@]2(O)C(=O)C3=C(O)c4c(O)ccc(N(C)C)c4C[C@H]3C[C@@H]12`, the Potency in experiment [3] was 2.51 µM (active). In addition, the Potency entry in experiment [2] is “inactive”.

With `C=CCN1CCc2c(cc(O)c(O)c2Cl)[C@H](c2ccccc2)C1`, the Potency entry in [1] is “inactive”.

With `C[C@@H]1C[C@H]2[C@H]3C[C@@H](F)C4=CC(=O)C=C[C@]4(C)[C@@]3(Cl)[C@@H](O)C[C@@]2(C)[C@@H]1C(=O)COC(=O)C(C)(C)C`, the outcome in [4] and in experiment [5] was inactive. The activity, negative = inhibition in experiment [6] (setting [7]) was 0.272%; in experiment [6] (setting [8]) it was -10.2%. Also, the Potency result in the experiment with AS120, in the experiment on ATS189, in the experiment with CP192, in the experiment on CP203, in the experiment with CP238 and in the experiment on CP262 was “inactive” in each case. For the same compound, the Potency entry in the experiment with CP265, in the experiment on DIV30, with ECU, in the experiment with P94_40, in the experiment with PC49 and with TAB165 was “inactive” each time. The Potency with ICS is 6.31 µM (active); with W2, 10.7 µM (active).

For the compound `CO/N=C(\C(=O)N[C@@H]1C(=O)N2C(C(=O)[O-])=C(C[N+]3(C)CCCC3)CS[C@@H]12)c1csc(N)n1`, the compound was classed as inactive in [4] and in experiment [5]. Also, the activity, negative = inhibition was 2.78% in experiment [6] (setting [7]) and 10.9% in [6] (setting [8]). The Potency result in the experiment with AS120, in the experiment with ATS189, with CP192, in the experiment on CP203, in the experiment on CP238 and in the experiment on CP262 was “inactive” each time. The Potency entry with CP265, in the experiment with DIV30, in the experiment with ECU, in the experiment with ICS, with P94_40 and in the experiment with PC49 was “inactive” each time. The Potency entry with TAB165 and in the experiment on W2 was “inactive” throughout.

Regarding `COc1cc2nc(N(C)CCCNC(=O)[C@@H]3CCCO3)nc(N)c2cc1OC`, the result in experiment [4] and in [5] was inactive. The activity, negative = inhibition is 3.61% in experiment [6] (at 12.8 µM (top of the series), parasite line A) and 7.55% in [6] (at 12.8 µM (top of the series), parasite line B). Further, the Potency result in the experiment on AS120, with ATS189, in the experiment with CP192, with CP203, with CP238 and in the experiment on CP262 was “inactive” throughout. The Potency entry in the experiment on CP265, in the experiment with DIV30, with ECU, in the experiment with ICS, in the experiment with P94_40 and in the experiment with PC49 was “inactive” throughout. In addition, the Potency entry in the experiment with TAB165 and in the experiment on W2 was “inactive” throughout.
